PubChem BioAssay (NCATS)
Results filed as inconclusive are left out. Where a call stands in place of a potency, no number is given. The source made the active and inactive calls. The call rests on the fitted dose curve; in most records, active means well fitted inhibition curve with a large enough effect; inconclusive means small, poorly fitted or top-dose-only effect; inactive means flat fitted curve, though single readings scatter.
Potency means the concentration at half of the fitted maximal effect.

Each molecule was assayed on Zika virus NS2B-NS3 protease (assay: Primary screen GU AMC qHTS for Zika virus inhibitors (AID 1347154; further: nearly all actives have a fitted effect of over 70% in size)). Details: Zika NS2B-NS3 unlinked protease, AMC fluorogenic substrate; series mostly up to 54.1 µM.
Method in brief: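 Unlinked Zika NS2B hydrophilic domain/NS3 protease domain noncovalent complex (25 nM final) in 10 mM Tris-HCl pH 8.0, 0.01% Tween 20, with AMC peptide substrate. Fluorescence (ex 340, em 450 nm) change over 15 min, room temperature; percent inhibition fitted to 4-parameter Hill equation.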
In the case of `COc1cc(/C=C/C(=O)CC(=O)/C=C/c2ccc(O)c(OC)c2)ccc1O`, the Potency is reported as “inactive”. For `Clc1ccccc1-c1nc(-c2ccncc2)no1`, the Potency was “inactive”. `Cc1nc2ccccc2n1Cc1ccc(Cl)cc1` was tested, and the Potency was “inactive”. In the case of `CCCCCCCC/C=C/C(=O)O`, the Potency is reported as “inactive”. `CC(C(=O)O)c1ccc2c(c1)[nH]c1ccc(Cl)cc12` (configuration not stated) was tested, and the Potency was “inactive”. With `C/C(=N\O)c1ccc(OCC(=O)N2CCCCC2)cc1` the Potency was “inactive”. With `CC(=O)c1ccc(OCC(=O)N2CCCCC2)cc1` the Potency was “inactive”. In the case of `Cc1c(C(=O)O)c(O)cc2c1C(=O)c1c(O)c([C@@H]3O[C@H](CO)[C@@H](O)[C@H](O)[C@H]3O)c(O)c(O)c1C2=O`, the Potency is reported as “inactive”. `COc1ccnc2c1CCCCC2S(=O)c1nc2ccccc2[nH]1` (configuration not stated) was tested, and the Potency was 35.5 µM (active). `O=C1CN(/N=C/c2ccc(-c3ccc([N+](=O)[O-])cc3)o2)C(=O)N1` was tested, and the Potency was “inactive”. In the case of `COc1ccc(-c2cc(=S)ss2)cc1`, the Potency is reported as “inactive”. With `N=C(N)N` the Potency was “inactive”. For `CC(C)(C)c1nnc(NS(=O)(=O)c2ccc(N)cc2)s1`, the Potency was “inactive”. For `c1ccc2sc(SSc3nc4ccccc4s3)nc2c1`, the Potency was “inactive”. For `O=C(O)c1ccccc1Nc1cccc(C(F)(F)F)c1`, the Potency was “inactive”. In the case of `CCCOC(=O)c1ccc(O)cc1`, the Potency is reported as “inactive”. `COC(=O)C1=C(C)NC(C)=C(C(=O)OCC(C)C)C1c1ccccc1[N+](=O)[O-]` (configuration not stated) was tested, and the Potency was “inactive”. With `c1ccc2sc(SN3CCOCC3)nc2c1` the Potency was “inactive”. For `Cc1[nH]cnc1CN1CCc2c(c3ccccc3n2C)C1=O`, the Potency was “inactive”. `O=C(O)c1cc(O)c(O)c(O)c1` was tested, and the Potency was “inactive”. In the case of `Cc1ccc(O)c(-n2nc3ccccc3n2)c1`, the Potency is reported as “inactive”. `O=c1[nH]c2ccccc2n1CCCN1CCN(C(c2ccccc2)c2ccccc2)CC1` was tested, and the Potency was “inactive”. In the case of `O=C(Nc1ccc(C(=O)O)c(O)c1)c1ccccc1`, the Potency is reported as “inactive”. With `O=C(O)/C=C\C(=O)O` the Potency was “inactive”. With `Nc1nc2ccc([N+](=O)[O-])cc2s1` the Potency was “inactive”. With `O=C(O)[C@@H]1C[C@@H](C(=O)O)N1` the Potency was “inactive”. `CCCCCCCCCCCCCCCCCC(=O)O` was tested, and the Potency was “inactive”. With `CCCCCCCCCCCCCCCC(=O)OC(C)C` the Potency was “inactive”. For `NC(=S)NCCC[C@H](N)C(=O)O`, the Potency was “inactive”. For `Nc1ccc(C(=O)O)c(O)c1`, the Potency was “inactive”. In the case of `CN(C)[C@@H]1C(=O)C(C(=O)NCN2CCCC2)=C(O)[C@@]2(O)C(=O)C3=C(O)c4c(O)cccc4[C@@](C)(O)C3C[C@@H]12` (some centres not stated), the Potency is reported as “inactive”. `CCCCCCCCCCCC(=O)[O][Sn]([CH2]CCC)([CH2]CCC)[O]C(=O)CCCCCCCCCCC` was tested, and the Potency was “inactive”. With `CO[C@@]1(NC(=O)Cc2cccs2)C(=O)N2C(C(=O)O)=C(COC(N)=O)CS[C@@H]21` the Potency was “inactive”. In the case of `O=C(CS)Nc1ccccc1`, the Potency is reported as “inactive”. With `COc1cc(CNC(=O)CCCC/C=C/C(C)C)ccc1O` the Potency was “inactive”. For `CNC(=O)c1c(I)c(NC(=O)CCCCC(=O)Nc2c(I)c(C(=O)O)c(I)c(C(=O)NC)c2I)c(I)c(C(=O)O)c1I`, the Potency was “inactive”. For `Ic1ccc(N2CCN(Cc3c[nH]c4ncccc34)CC2)cc1`, the Potency was “inactive”.
